Molecules are shown by their SMILES. Where a name gives a salt, the structure may show the parent alone.

The experiment deals with Saccharomyces cerevisiae BY4741 SeMeCo community. Put plainly: z-score of subpopulation abundance vs DMSO median, subpopulation auxotrophic for HU; higher = larger share of this subpopulation than in DMSO controls. The settings on record: 10 µM; 24 h; SM minimal medium; subpopulation (auxotrophy): HU. The method, then:
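Fluorescent four-plasmid SeMeCo (self-establishing metabolically cooperating S. cerevisiae BY4741 community; plasmids pH-mRuby2, pL-mWasabi, pU-eCFP, pM-TagRFP657) was grown 24 h in minimal SM medium with each Selleck FDA-approved drug at 10 µM in 384-well plates. Cells were fixed and imaged by high-content confocal microscopy. For each auxotrophic subpopulation (and the prototroph), a z-score gives the deviation from the DMSO vehicle-control population median.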
As for `CN(C)C(=O)Oc1ccc[n+](C)c1` [Pyridostigmine Bromide], the “z-score of subpopulation abundance” value turned out to be 0.63. In the case of `CCOC(=O)Nc1ccc(NCc2ccc(F)cc2)cc1N` [Retigabine 2HCl], the “z-score of subpopulation abundance” value was -0.49. Consider `COc1ccc(C(CN(C)C)C2(O)CCCCC2)cc1` (stereo not given) [Venlafaxine], for which the “z-score of subpopulation abundance” value was determined as 0.4. To `NCC(O)c1ccc(O)cc1` (racemic) [(+,-)-Octopamine HCl] belongs 0.29. As to `CCOC(=O)Nc1ccc(NCc2ccc(F)cc2)cc1N` [Retigabine], the “z-score of subpopulation abundance” value was -0.59. To `Cc1cc(C(C#N)c2ccc(Cl)cc2)c(Cl)cc1NC(=O)c1cc(I)cc(I)c1O` (stereo not given) [Closantel] belongs 0.25; to `CN1c2ccccc2C(NCCCCCCC(=O)O)c2ccc(Cl)cc2S1(=O)=O` (stereo not given) [Tianeptine sodium], -1.1. Regarding `CC[C@H]1[C@@H]2C[C@H]3[C@@H]4N(C)c5ccccc5[C@]45C[C@@H]([C@@H]2[C@H]5O)N3[C@@H]1O` [Ajmaline], the “z-score of subpopulation abundance” value is -0.28.

`C[C@@H]1CC[C@H]2[C@@H](C)C(=O)O[C@@H]3O[C@@]4(C)CC[C@@H]1[C@]32OO4` [Artemisinin]: the “z-score of subpopulation abundance” value was determined as 0.58. Take `CCN1CC2(OC(=O)c3ccccc3NC(C)=O)CCC(OC)C34C1C(CC23)C1(O)CC(OC)C2CC4C1(O)C2OC` (stereo not given) [Lappaconitine]: the “z-score of subpopulation abundance” value was 0.26. To `CCN(C)C(=O)Oc1cccc([C@H](C)N(C)C)c1` [Rivastigmine Tartrate] belongs -0.86; to `Oc1cc(Cl)ccc1Oc1ccc(Cl)cc1Cl` [Triclosan], 0.43. With `NCCc1c[nH]c2ccc(O)cc12` [Serotonin HCl], the “z-score of subpopulation abundance” value is -0.18.

With `Nc1ccncc1` [4-Aminopyridine], the “z-score of subpopulation abundance” value came to 0.52. Regarding `COC(=O)C1=CCCN(C)C1` [Arecoline HBr], the “z-score of subpopulation abundance” value was 0.06. Under `O=C(O[C@H]1C[N+]2(CCCOc3ccccc3)CCC1CC2)C(O)(c1cccs1)c1cccs1` [Aclidinium Bromide] stands 0.63; under `CC1(C)SC2C(N)C(=O)N2C1C(=O)O` (stereo not given) [6-Aminopenicillanic acid], 0.4. Under `C#C[C@]1(O)C=C[C@H]2[C@@H]3CCC4=CC(=O)CC[C@@H]4[C@H]3CC[C@@]21CC` [Gestodene] stands -0.67.

`CC[C@@]1(O)C(=O)OCc2c1cc1n(c2=O)Cc2cc3ccccc3nc2-1` [Camptothecin]: the “z-score of subpopulation abundance” value is -0.74. To `C[C@@H]1O[C@@H](O[C@H]2C[C@@H](O)[C@]3(CO)[C@H]4[C@H](O)C[C@]5(C)[C@@H](C6=CC(=O)OC6)CC[C@]5(O)[C@@H]4CC[C@]3(O)C2)[C@H](O)[C@H](O)[C@H]1O` [Ouabain] belongs -0.71. With `CN(C)[C@@H]1C(=O)C(C(N)=O)=C(O)[C@@]2(O)C(=O)C3=C(O)c4c(O)cccc4[C@@](C)(O)[C@H]3[C@H](O)[C@@H]12` [Oxytetracycline (Terramycin)], the “z-score of subpopulation abundance” value was determined as 0.99. As for `CN1[C@@H]2C[C@@H](OC(=O)[C@H](CO)c3ccccc3)C[C@H]1[C@@H]1O[C@@H]12` [Scopolamine HBr], the “z-score of subpopulation abundance” value was -1.37. To `CN[C@@H]1[C@@H](O)[C@@H](O[C@@H]2[C@@H](O)[C@H](O[C@H]3O[C@H]([C@@H](C)O)[C@@H](O)[C@H](O)[C@H]3N)[C@@H](N)C[C@H]2N)OC[C@]1(C)O` [Geneticin (G418 Sulfate)] belongs -0.46. Under `CN1[C@@H]2CC[C@H]1C[C@@H](OC(=O)[C@H](CO)c1ccccc1)C2` [Hyoscyamine] stands -0.35; under `CC(=O)O[C@H]1C[C@@H]2CC[C@@H]3[C@H](CC[C@@]4(C)[C@H]3C[C@H]([N+]3(C)CCCCC3)[C@@H]4OC(C)=O)[C@@]2(C)C[C@@H]1[N+]1(C)CCCCC1` [Pancuronium dibromide], -0.53. Under `O=[N+]([O-])C(Br)(CO)CO` [Bronopol] stands 0.4. With `CC(C)(O)C(Cl)(Cl)Cl` [Chlorobutanol], the “z-score of subpopulation abundance” value was 0.05. Under `CCCCCCCCCCCCCCCC[n+]1ccccc1` [Cetylpyridinium Chloride] stands 16.1; under `CN(C)[C@@H]1C(=O)C(C(N)=O)=C(O)[C@@]2(O)C(=O)C3=C(O)c4c(O)cccc4[C@@](C)(O)[C@H]3[C@H](O)[C@@H]12` [Oxytetracycline Dihydrate], -0.06; under `N#Cc1nn(-c2c(Cl)cc(C(F)(F)F)cc2Cl)c(N)c1[S+]([O-])C(F)(F)F` (stereo not given) [Fipronil], -0.37. To `CN(C)[C@@H]1C(=O)C(C(N)=O)=C(O)[C@@]2(O)C(=O)C3=C(O)c4c(O)ccc(Cl)c4[C@@](C)(O)[C@H]3C[C@@H]12` [Chlortetracycline HCl] belongs -0.42. Consider `NC(=O)CN1CCCC1=O` [Piracetam], for which the “z-score of subpopulation abundance” value is 0.46.

Regarding `CCC1=C[C@H]2CN3CCc4c([nH]c5ccccc45)[C@](C(=O)OC)(C2)[C@H]13` [Catharanthine], the “z-score of subpopulation abundance” value is -0.39. Under `C[N+]12CCC(CC1)C(OC(=O)C(O)(c1ccccc1)c1ccccc1)C2` (stereo not given) [Clidinium Bromide] stands -0.29. As to `COc1ccc2c3c([nH]c2c1)C(C)=NCC3` [Harmaline], the “z-score of subpopulation abundance” value was -7.98. To `CCCN1C[C@H](CSC)C[C@@H]2c3cccc4[nH]cc(c34)C[C@H]21` [Pergolide Mesylate] belongs -0.93.

Consider `Nc1nc(N)nc(NC2CC2)n1` [Cyromazine], for which the “z-score of subpopulation abundance” value is 0.05.

With `C[N+]1(C)[C@@H]2C[C@@H](OC(=O)[C@H](CO)c3ccccc3)C[C@H]1[C@@H]1O[C@@H]12` [Methscopolamine], the “z-score of subpopulation abundance” value was found to be 0.7. To `C[N+](C)(C)CCCCCCCCCC[N+](C)(C)C` [Decamethonium Bromide] belongs -0.06; to `CN[C@@H]1[C@@H](O)[C@@H](O[C@@H]2[C@@H](O)[C@H](O[C@H]3O[C@H](CN)CC[C@H]3N)[C@@H](N)C[C@H]2N)OC[C@]1(C)O.CN[C@@H]1[C@@H](O)[C@@H](O[C@@H]2[C@@H](O)[C@H](O[C@H]3O[C@H]([C@@H](C)N)CC[C@H]3N)[C@@H](N)C[C@H]2N)OC[C@]1(C)O.CN[C@@H]1[C@@H](O)[C@@H](O[C@@H]2[C@@H](O)[C@H](O[C@H]3O[C@H]([C@@H](C)NC)CC[C@H]3N)[C@@H](N)C[C@H]2N)OC[C@]1(C)O` [Gentamicin Sulfate], -0.53.
